Compounds without any hit were thinned out: in the full panel of roughly 83,000, 20% have a hit.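 Values shown are percent growth following 48 h exposure of cells in 96-well plates to a single concentration of compound; below 10 was considered active.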 A number with no mark means an inactive call. Activity calls are given as the source filed them.
Tests used:
Experiment in all cases: NCI-60 one-dose screen, 48 h (100 = growth as untreated, 0 = no growth, -100 = all killed)
Conditions in all cases: 10 µM unless noted
[1] = system: SR leukemia
[2] = system: RPMI-8226 leukemia
[3] = system: OVCAR-8 ovarian
[4] = system: OVCAR-5 ovarian
[5] = system: OVCAR-4 ovarian
[6] = system: SK-OV-3 ovarian
[7] = system: IGROV1 ovarian
[8] = system: OVCAR-3 ovarian
[9] = system: HS 578T breast
[10] = system: NCI/ADR-RES ovarian
[11] = system: T-47D breast
[12] = system: BT-549 breast
[13] = system: MDA-MB-435 melanoma
[14] = system: SW-620 colon
[15] = system: MCF7 breast
[16] = system: HCT-116 colon
[17] = system: HCC-2998 colon
[18] = system: KM12 colon

SMILES	growth [1]	growth [2]	growth [3]	growth [4]	growth [5]	growth [6]	growth [7]	growth [8]	growth [9]	growth [10]	growth [11]	growth [12]	growth [13]	growth [14]	growth [15]	growth [16]	growth [17]	growth [18]
C#CCn1cnc2cnc(Nc3cccc(NC(=O)C=C)c3)nc21	4.73% [6.25 µM] (active)	-14% [6.25 µM] (active)	84.1% [6.25 µM]	101% [6.25 µM]	90.8% [6.25 µM]	52.4% [6.25 µM]	75.2% [6.25 µM]	104% [6.25 µM]	74.5% [6.25 µM]	98.6% [6.25 µM]	66% [6.25 µM]	60.9% [6.25 µM]	60.6% [6.25 µM]	91.2% [6.25 µM]	77.4% [6.25 µM]	86.4% [6.25 µM]	97.9% [6.25 µM]	91.9% [6.25 µM]
CCCCCCCCCCCCCCCCCC1=NC(C)(C)CN1CC(C)O (stereo not given)	-13.6% (active)	78.8%	46.5%	89.4%	94.4%	80.9%	66.1%	46.6%	107%	69.9%	72.6%	101%	50.9%	3.6% (active)	42.4%	7.84% (active)	75.3%	44.1%
NC(N)=NS(=O)(=O)c1ccc(NC2=C(I)C(=O)c3ncccc3C2=O)cc1	104%	104%	97.2%	112%	93%	87.8%	97.5%	95.3%	103%	94.1%	106%	108%	109%	91.1%	97.9%	102%	111%	105%
CN(C)CCCNC(=O)c1cncnc1Nc1ccc(OCc2cccc(F)c2)c(Cl)c1	-48.5% (active)	-14.6% (active)	1.06% (active)	36.1%	25.7%	-24% (active)	1.4% (active)	6.33% (active)	-30% (active)	43.3%	-17% (active)	53.6%	-88.6% (active)	-67.7% (active)	-44% (active)	-82% (active)	6.05% (active)	-32.1% (active)
O=C(CCCCCCN1CC(=O)N2[C@H](c3ccc(Cl)cc3)c3[nH]c4ccccc4c3C[C@@H]2C1=O)NO	21.6%	24.5%	51.8%	59.5%	74.3%	62.9%	33.5%	56.5%	63.7%	90.2%	25.9%	74.7%	43.2%	35.4%	48%	24.7%	82.3%	80.3%
Cc1ccc(C)c(/C=C2\CN(C(=O)OC(C)(C)C)C/C(=C\c3cc(C)ccc3C)C2=O)c1	0.122% (active)	-24.4% (active)	12.7%	86.1%	22%	87.7%	78.1%	13.1%	43.9%	26.5%	61.4%	85.5%	-9.21% (active)	18.5%	23.3%	-16.7% (active)	52.2%	16.7%
Nc1nc(N)c2c(n1)NC(c1ccc(Cl)cc1)C1CCc3ccccc3C1=N2 (stereo not given)	33.1%	41.9%	70.7%	103%	39.2%	66.8%	77.2%	40.5%	80.9%	52.5%	52.6%	83.2%	44.2%	63.8%	24.8%	31.8%	75.6%	55.4%
COc1ccc(/C=C/c2c(C(=O)/C=C/c3ccccc3)c(C)nc3ccccc23)cc1	10.7%	0.598% (active)	0.97% (active)	-29.3% (active)	37.2%	63.6%	6.06% (active)	-22.4% (active)	38.2%	3.63% (active)	12.9%	31.4%	-33% (active)	2% (active)	12.8%	-70.1% (active)	12.3%	3.01% (active)
CN1CCN(CCOc2ccc(-c3cnc4c(-c5ccc(F)cc5)cnn4c3)cc2)CC1	1.31% (active)	27%	58.1%	83.4%	49%	93.1%	48.2%	28.4%	56.7%	76.5%	52.7%	82.8%	-34.3% (active)	-86.9% (active)	41%	14.5%	71.6%	9.72% (active)
CO[C@H](C(=O)[C@@H](O)[C@@H](C)O)[C@@H]1Cc2cc3cc(O[C@H]4C[C@@H](O[C@H]5C[C@@H](O)[C@H](O)C(C)O5)[C@H](O)C(C)(O)O4)cc(O)c3c(O)c2C(=O)[C@H]1O[C@H]1C[C@@H](O[C@H]2C[C@@H](O[C@H]3C[C@@H](OC)[C@H](O)C(C)O3)[C@@H](O)C(C)O2)[C@H](O)C(C)O1 (stereo not given in full)	24%	26.7%	24.3%	21%	42.2%	17.3%	32.6%	21.7%	26.4%	102%	13.5%	4.37% (active)	24.8%	34%	6.89% (active)	6.03% (active)	39.9%	14.9%
CCCC(CC)(C(=O)Nc1ccc2nc(C)cc(N)c2c1)C(=O)Nc1ccc2nc(C)cc(N)c2c1	96.1%	100%	103%	85.1%	83.8%	93.1%	111%	108%	106%	109%	106%	101%	108%	112%	102%	85.2%	111%	109%
COc1ccc(-c2nc(/C=C3\C(=O)N(C)c4ccccc43)c3ccccn23)cc1	-7.02% (active)	104%	58.6%	85.5%	47.2%	66.8%	69.7%	94.3%	41.3%	77.6%	76%	104%	104%	84.7%	61.9%	56.5%	102%	93.7%
O=C(CI)NC(=O)NC(=O)NCc1ccccc1	-5.93% (active)	29.4%	56.3%	44.3%	30.3%	104%	21.1%	-55.9% (active)	102%	71%	18.8%	37.2%	21%	25.2%	12%	13.3%	95.3%	88.6%
Cc1c2cccnc2c(C)c2c1c1cc(CO)ccc1n2C	14.3%	23.1%	28.6%	2.92% (active)	33.3%	43.1%	4.27% (active)	25.2%	47.6%	24.2%	17%	35%	22.6%	15.8%	6.87% (active)	6.95% (active)	34.7%	31.1%
Cc1nc2c(=O)nc3s/c(=C\c4ccco4)c(=O)n3c2nc1C	94.2%	116%	96.1%	101%	101%	102%	93.4%	105%	-95.1% (active)	93.5%	94.3%	110%	94.1%	111%	96.4%	101%	97.2%	105%
